Sampled rows, rich in hits. Any-hit rate of the full collection: about 3.9%.
BoNT A protease: inhibitors of Botulinum neurotoxin A light chain protease. inhibition, % at 10 µM. multiplex microsphere protease substrate cleavage, flow cytometry. 360,000 compounds, 0.17% hits; further: plate controls were buffer without enzyme for full effect and enzyme alone for no effect
Anthrax LF prot: blocks Bacillus anthracis lethal factor protease | P15917 | multiplex microsphere protease cleavage assay, LF | inhibition, % at 10 µM | 360,000 compounds, 0.12% hits | AID 588501; further: plate controls were buffer without enzyme for full effect and enzyme alone for no effect
3CLpro inhibitor: SARS-CoV 3CLpro protease inhibition. P0C6X7. recombinant SARS-CoV 3CLpro, quenched FRET peptide cleavage. inhibition, % at 6 µM. 290,000 compounds, 0.14% hits; in the data active means inhibition above about 12%
Autofluor counter: counter-screen for toxin protease inhibitors: compound fluorescence. compound autofluorescence counterscreen, microsphere flow cytometry; hits give high values. fluorescence intensity (test concentration not listed). 360,000 compounds, 3.1% hits; in the data active means fluorescence intensity above about 16000; inconclusive means no clear call, values can overlap the other calls
VHR inh abs: inhibitors of human VHR1 phosphatase (DUSP3); recombinant VHR phosphatase, pNPP absorbance; inhibition, % at 13.3 µM; 290,000 compounds, 0.52% hits; AID 1654; in the data active means inhibition above about 50%
Target sequence (P51452 whole entry, looked up): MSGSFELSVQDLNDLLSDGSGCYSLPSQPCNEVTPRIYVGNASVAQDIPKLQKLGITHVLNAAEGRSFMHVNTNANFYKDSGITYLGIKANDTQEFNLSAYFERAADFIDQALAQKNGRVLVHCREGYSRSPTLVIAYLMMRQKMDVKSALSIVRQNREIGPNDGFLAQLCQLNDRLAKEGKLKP
BoNT-F LC inh: BoNT F light chain protease inhibition; Multiplex microsphere protease cleavage assay, flow cytometry; inhibition, % at 10 µM; 360,000 compounds, 0.22% hits; in the data active means inhibition above about 35%, passing the limit was not always enough; inconclusive means no clear call, values can overlap the other calls; further: plate controls were buffer without enzyme for full effect and enzyme alone for no effect
* hit, by the source's call. Unless noted, no stated cut-off is given here; in the data, active means inhibition above about 30%; inconclusive means no clear call, values can overlap the other calls; inactive means below that.

For CCC1CCCCN1CCCNC(=O)Cn1cc2c(n1)-c1c(oc(C(=O)N3CCCC3)c1C)CC2 (stereo not given) the results were BoNT A protease 0, Anthrax LF prot 3, 3CLpro inhibitor 7, Autofluor counter 4545, VHR inh abs 56* and BoNT-F LC inh -5.
`COc1cc(/C=N/n2nnnc2N)ccc1O` gave BoNT A protease -3, Anthrax LF prot -5, 3CLpro inhibitor -5, Autofluor counter 23466*, VHR inh abs 30 and BoNT-F LC inh -9.
Screening Cc1cc(C(=O)Nc2ccc(F)cc2C)n(-c2ccccc2)n1 returned BoNT A protease 1, Anthrax LF prot 3, 3CLpro inhibitor 0, Autofluor counter 4582, VHR inh abs 12 and BoNT-F LC inh 0.
COc1ccc([C@@H]2C[C@H]3[C@@H](CN2S(=O)(=O)c2ccccc2)C(=O)C[C@@H](c2ccc(C)cc2)N3S(=O)(=O)c2ccc(C)cc2)cc1 was read as BoNT A protease 0, Anthrax LF prot -5, Autofluor counter 3046 and BoNT-F LC inh -2.
Screening Cc1ccc(S(=O)(=O)NNC(=O)c2ccc3ccccc3n2)cc1 returned BoNT A protease 2, Anthrax LF prot -21, 3CLpro inhibitor -2, Autofluor counter 3340, VHR inh abs 13 and BoNT-F LC inh -10.
`Cc1ccc(S(=O)(=O)N2CCC(C(=O)NCCCN3CCCCCC3)CC2)cc1` gave BoNT A protease 2, Anthrax LF prot -2, 3CLpro inhibitor 2, Autofluor counter 24422*, VHR inh abs 4 and BoNT-F LC inh -10.
For O=[N+]([O-])c1cccc(-c2ncc3ccccn23)c1 the results were BoNT A protease 7, Anthrax LF prot 2, 3CLpro inhibitor 1, Autofluor counter 4652, VHR inh abs 13 and BoNT-F LC inh -5.
For CCC(=NCc1cccnc1)c1c(O)n(C2CCCCC2)c(=O)[nH]c1=O the results were BoNT A protease 0, Anthrax LF prot -4, 3CLpro inhibitor 0, Autofluor counter 20661*, VHR inh abs 14 and BoNT-F LC inh 0.
For CCc1ccc(NC(=O)c2cc(C)on2)cc1 the results were BoNT A protease 0, Anthrax LF prot 3, 3CLpro inhibitor 2, Autofluor counter 8367, VHR inh abs 11 and BoNT-F LC inh 0.
Cc1csc(NC(=O)CCCSc2nc3ccccc3s2)n1 was read as BoNT A protease 1, Anthrax LF prot -3, 3CLpro inhibitor -2, Autofluor counter 21652*, VHR inh abs -12 and BoNT-F LC inh 2.
`Cc1cc(C(=O)NCc2cccnc2)no1` gave BoNT A protease 0, Anthrax LF prot -3, 3CLpro inhibitor 4, Autofluor counter 22225*, VHR inh abs 8 and BoNT-F LC inh 2.
Screening COC(=O)CNC(=O)c1c(-c2ccccc2Cl)noc1C returned BoNT A protease 0, Anthrax LF prot 1, 3CLpro inhibitor -2, Autofluor counter 2239, VHR inh abs 7 and BoNT-F LC inh -1.
For COc1cc2[nH]c(=O)n(CCCCCC(=O)NCCCN3CCCC3=O)c(=O)c2cc1OC the results were BoNT A protease 1, Anthrax LF prot -3, 3CLpro inhibitor -3, Autofluor counter 16148*, VHR inh abs -4 and BoNT-F LC inh 1.
For CCN(CC)c1nc(C(N)=O)cc(-c2ccccc2)n1 the results were BoNT A protease 0, Anthrax LF prot -2, 3CLpro inhibitor 6, Autofluor counter 4887, VHR inh abs 7 and BoNT-F LC inh -5.
Screening NC(=O)CCCc1nc(-c2ccccc2Cl)no1 returned BoNT A protease 0, Anthrax LF prot -2, 3CLpro inhibitor 3, Autofluor counter 11046, VHR inh abs 6 and BoNT-F LC inh 2.
For CCCc1cc(=O)oc2c(C)c(OCC(=O)NC3CC(C)(C)NC(C)(C)C3)ccc12 the results were BoNT A protease -1, Anthrax LF prot 2, 3CLpro inhibitor -5, Autofluor counter 6421, VHR inh abs 50* and BoNT-F LC inh -3.
For OCCN1CCN(Cc2cccc(Oc3ccc(Cl)cc3)c2)CC1 the results were BoNT A protease 1, Anthrax LF prot -1, 3CLpro inhibitor 3, Autofluor counter 20285*, VHR inh abs 0 and BoNT-F LC inh 1.
For CCCCCCCCC(=O)NNC(=O)c1c(O)c2ccccc2n(CC)c1=O the results were BoNT A protease 6, Anthrax LF prot 2, 3CLpro inhibitor -3, Autofluor counter 3940, VHR inh abs 34 and BoNT-F LC inh 39*.
